# Results filed as inconclusive are left out. Active and inactive are the calls of the source. The calls were made as follows: active = hit-call score of the fitted dose curve at least 0.9, where 1 is the maximum; inconclusive = response in the unintended direction; inactive = score below 0.9.
# Molecular target: human Beta-secretase (BACE), BACE1 (gene 23621) (UniProt P56817)
# Assay: NVS_ENZ_hBACE: NovaScreen (NVS) Enzymatic Assay for human Beta-secretase (BACE) (AID 2283140);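 also: hits are inhibitors that reduce fluorescent substrate signal versus DMSO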
# In short: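 Enzyme from SF9 cells was incubated 1 hour with compound and fluorogenic substrate, activity read by fluorescence. Single-concentration duplicates at 25 uM preceded concentration-response follow-up; fitting relative to DMSO baseline.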
# Sequence of human Beta-secretase (BACE), BACE1 (gene 23621) (P56817 whole entry, looked up): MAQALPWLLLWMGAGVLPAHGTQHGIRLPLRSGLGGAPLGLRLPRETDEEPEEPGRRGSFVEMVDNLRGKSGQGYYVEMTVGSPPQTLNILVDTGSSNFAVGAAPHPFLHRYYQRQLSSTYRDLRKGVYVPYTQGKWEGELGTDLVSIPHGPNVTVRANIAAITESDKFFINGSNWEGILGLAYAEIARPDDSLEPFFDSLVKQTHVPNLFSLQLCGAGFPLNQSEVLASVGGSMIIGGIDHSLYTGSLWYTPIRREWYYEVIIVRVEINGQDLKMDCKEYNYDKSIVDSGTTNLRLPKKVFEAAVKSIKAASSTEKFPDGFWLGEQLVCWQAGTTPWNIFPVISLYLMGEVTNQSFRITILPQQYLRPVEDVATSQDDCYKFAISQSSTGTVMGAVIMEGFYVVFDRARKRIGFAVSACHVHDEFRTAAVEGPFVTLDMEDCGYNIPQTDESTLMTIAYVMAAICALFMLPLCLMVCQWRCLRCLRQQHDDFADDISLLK
SMILES,AC50,outcome
CCCOc1sc(C(=O)N2CCC(c3cc(CN)ccc3F)CC2)c(C)c1Br,4.17 µM (active),
COC(=O)CCCCC(=O)OC,,inactive
CCCCCCCCCCCCc1ccccc1S(=O)(=O)O,2.23 µM (active),
O=C(O)Cc1cc(I)c(Oc2cc(I)c(O)c(I)c2)c(I)c1,,inactive
c1ccc2c(c1)Cc1ccccc1-2,,inactive
NC(=O)N1C(=O)C(C(=O)c2cc(Cl)cs2)c2cc(F)c(Cl)cc21 (centres undefined),0.139 µM (active),
Cc1oc(-c2ccccc2)nc1CCOc1ccc(C[C@H](Nc2ccccc2C(=O)c2ccccc2)C(=O)O)cc1,1.17 µM (active),
CCC(=C(c1ccc(O)cc1)c1ccc(OCCN(C)C)cc1)c1ccccc1,16.1 µM (active),
CCCCCCCCCCCCCC[N+](C)(C)C,4.96 µM (active),
Nc1cccc2c(N)cccc12,19.5 µM (active),
CC(C)(C)c1ccc(O)c(C(C)(C)C)c1,,inactive

# Molecular target: human Caspase 8 (CASP8), CASP8 (gene 841) (UniProt Q14790)
# Assay: NVS_ENZ_hCASP8: NovaScreen (NVS) Enzymatic Assay for human Caspase 8 (CASP8) (AID 2283146)
# In short: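 The primary screen tested compounds in duplicate at a single 25 uM concentration, with actives followed up in concentration series. Activity of recombinant (E. coli) protease was measured by fluorescence 1 h post-dose, as signal loss against DMSO.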
# Sequence of human Caspase 8 (CASP8), CASP8 (gene 841) (Q14790 whole entry, looked up): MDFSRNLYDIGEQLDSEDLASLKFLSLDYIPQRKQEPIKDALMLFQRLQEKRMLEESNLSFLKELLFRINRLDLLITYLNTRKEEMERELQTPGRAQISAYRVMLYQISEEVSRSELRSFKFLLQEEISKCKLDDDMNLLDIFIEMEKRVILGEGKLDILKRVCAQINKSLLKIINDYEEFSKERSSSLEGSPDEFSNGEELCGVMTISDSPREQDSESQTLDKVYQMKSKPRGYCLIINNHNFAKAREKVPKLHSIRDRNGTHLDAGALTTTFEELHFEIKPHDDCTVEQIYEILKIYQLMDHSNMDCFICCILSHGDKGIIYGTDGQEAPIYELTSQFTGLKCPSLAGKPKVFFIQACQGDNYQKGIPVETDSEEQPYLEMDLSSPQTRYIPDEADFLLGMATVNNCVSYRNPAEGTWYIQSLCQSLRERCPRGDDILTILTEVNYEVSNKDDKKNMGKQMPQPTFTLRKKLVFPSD
SMILES,outcome,AC50
Oc1cc2ccccc2c2ccccc12,inactive,
C=C(C)C(=O)OCCC(F)(F)C(F)(F)C(F)(F)C(F)(F)C(F)(F)C(F)(F)F,,1.96 µM (active)
c1ccc2cc3c(ccc4ccccc43)cc2c1,inactive,

# Molecular target: human Casein Kinase 1-delta (CK1D), CSNK1D (gene 1453) (UniProt P48730)
# Assay: NVS_ENZ_hCK1D: NovaScreen (NVS) Enzymatic Assay for human Casein Kinase 1-delta (CK1D) (AID 2283148)
# In short: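 Recombinant human CK1-delta, cell-free; fluorescent substrate with electrophoretic mobility-shift separation of product, read 1 h after dosing. Single 25 uM duplicate screen, then concentration-response up to 50 uM; loss of signal vs DMSO.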
# Sequence of human Casein Kinase 1-delta (CK1D), CSNK1D (gene 1453) (P48730 whole entry, looked up): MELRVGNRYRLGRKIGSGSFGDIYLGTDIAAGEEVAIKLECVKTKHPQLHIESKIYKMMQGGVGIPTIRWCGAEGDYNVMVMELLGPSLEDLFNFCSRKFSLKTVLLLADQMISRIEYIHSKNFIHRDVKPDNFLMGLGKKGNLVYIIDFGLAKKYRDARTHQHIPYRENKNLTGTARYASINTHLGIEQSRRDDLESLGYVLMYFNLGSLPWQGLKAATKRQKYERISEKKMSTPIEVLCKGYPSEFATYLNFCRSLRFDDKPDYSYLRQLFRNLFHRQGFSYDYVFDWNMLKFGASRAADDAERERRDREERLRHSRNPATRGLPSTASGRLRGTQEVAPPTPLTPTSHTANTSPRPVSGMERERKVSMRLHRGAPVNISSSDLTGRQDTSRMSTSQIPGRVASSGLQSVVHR
SMILES,AC50,outcome
CCCCCCCCCCCCc1ccccc1S(=O)(=O)O,17.4 µM (active),
O=C(O)Cc1cc(I)c(Oc2cc(I)c(O)c(I)c2)c(I)c1,,inactive
O=C(O)c1ccccc1C(c1ccc(O)cc1)c1ccc(O)cc1,,inactive
CCN(CC)CCNc1ccc(CNC=O)c2sc3ccc(OC)cc3c(=O)c12,6.5 µM (active),
O=c1c(-c2ccc(O)cc2)coc2cc(O)ccc12,,inactive
COCC(C)OCC(C)O (centres undefined),,inactive

# Molecular target: human Colony Stimulating Factor 1 Receptor (CSF1R), CSF1R (gene 1436) (UniProt P07333)
# Assay: NVS_ENZ_hCSF1R: NovaScreen (NVS) Enzymatic Assay for human Colony Stimulating Factor 1 Receptor (CSF1R) (AID 2283150)
# In short: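 Compounds screened in duplicate at 25 uM, then concentration-response (top 50 uM) for those passing threshold such as 30% inhibition; recombinant CSF1R activity measured 1 h post-dosing via fluorescent substrate/product mobility-shift separation, loss of signal versus DMSO.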
# Sequence of human Colony Stimulating Factor 1 Receptor (CSF1R), CSF1R (gene 1436) (P07333 whole entry, looked up): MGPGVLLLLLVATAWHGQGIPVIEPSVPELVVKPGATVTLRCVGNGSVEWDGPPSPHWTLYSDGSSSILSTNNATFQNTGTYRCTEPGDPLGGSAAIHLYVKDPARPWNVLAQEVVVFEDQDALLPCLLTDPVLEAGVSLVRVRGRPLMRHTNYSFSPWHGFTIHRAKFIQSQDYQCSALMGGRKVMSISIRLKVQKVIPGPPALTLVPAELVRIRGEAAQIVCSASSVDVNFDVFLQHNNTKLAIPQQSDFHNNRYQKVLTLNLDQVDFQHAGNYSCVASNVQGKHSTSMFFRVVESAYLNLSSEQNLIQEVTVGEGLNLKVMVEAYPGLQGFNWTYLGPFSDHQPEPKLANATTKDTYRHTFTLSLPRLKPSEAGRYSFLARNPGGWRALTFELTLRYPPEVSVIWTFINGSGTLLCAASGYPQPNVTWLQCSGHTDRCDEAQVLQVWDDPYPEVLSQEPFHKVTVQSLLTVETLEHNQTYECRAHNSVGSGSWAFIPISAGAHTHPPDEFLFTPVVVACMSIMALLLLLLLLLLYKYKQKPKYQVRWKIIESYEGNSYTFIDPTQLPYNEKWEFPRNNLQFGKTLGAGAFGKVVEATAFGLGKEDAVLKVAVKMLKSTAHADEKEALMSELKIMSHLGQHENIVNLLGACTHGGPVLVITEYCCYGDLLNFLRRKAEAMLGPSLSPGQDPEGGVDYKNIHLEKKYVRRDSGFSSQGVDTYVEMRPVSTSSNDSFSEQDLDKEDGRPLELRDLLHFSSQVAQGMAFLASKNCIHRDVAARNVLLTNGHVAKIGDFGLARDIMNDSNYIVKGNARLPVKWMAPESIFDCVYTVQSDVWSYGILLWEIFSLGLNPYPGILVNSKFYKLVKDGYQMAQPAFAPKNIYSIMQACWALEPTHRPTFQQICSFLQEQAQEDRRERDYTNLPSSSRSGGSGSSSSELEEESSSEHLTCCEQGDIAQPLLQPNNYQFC
SMILES,outcome,AC50
N#C[C@@H]1CC(F)(F)CN1C(=O)CNC1CC2CCC(C1)N2c1ncccn1 (some centres undefined),inactive,
CCCOC(=O)c1ccc(O)cc1,inactive,
CCCCCCCCCCCCc1ccccc1S(=O)(=O)O,,17.3 µM (active)
O=C(O)Cc1cc(I)c(Oc2cc(I)c(O)c(I)c2)c(I)c1,inactive,
Cc1cc(CCN2CCN(c3nsc4ccccc34)CC2)cc2c1NC(=O)CC2(C)C,inactive,
COCC(C)OCC(C)O (centres undefined),inactive,

# Molecular target: human Dual Specificity Protein Phosphatase 3 (DUSP3), DUSP3 (gene 1845) (UniProt P51452)
# Assay: NVS_ENZ_hDUSP3: NovaScreen (NVS) Enzymatic Assay for human Dual Specificity Protein Phosphatase 3 (DUSP3) (AID 2283152);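 also: phosphatase activity of recombinant human DUSP3 on a fluorogenic substrate without cells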
# In short: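 Cell-free fluorescence-intensity enzyme activity assay with recombinant protein and substrate; loss of signal fitted relative to DMSO baseline. Primary screen in duplicate at 25 uM, actives then run in concentration series; measured 0 h after dosing.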
# Sequence of human Dual Specificity Protein Phosphatase 3 (DUSP3), DUSP3 (gene 1845) (P51452 whole entry, looked up): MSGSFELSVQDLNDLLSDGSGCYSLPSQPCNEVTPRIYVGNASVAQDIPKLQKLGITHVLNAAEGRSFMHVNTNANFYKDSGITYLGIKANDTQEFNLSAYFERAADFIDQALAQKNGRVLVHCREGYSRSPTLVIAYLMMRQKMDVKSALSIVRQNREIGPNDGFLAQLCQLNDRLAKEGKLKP
SMILES,outcome,AC50
CCCCCCCCOC(=O)CCCCCCCCC(=O)OCCCCCCCC,inactive,
CCCCCCCCCCCCCCCS(=O)(=O)Oc1ccccc1,inactive,
CC#C[C@]1(O)CC[C@H]2[C@@H]3CCC4=CC(=O)CCC4=C3[C@@H](c3ccc(N(C)C)cc3)C[C@@]21C,inactive,
CCCOc1sc(C(=O)N2CCC(c3cc(CN)ccc3F)CC2)c(C)c1Br,,7.33 µM (active)
O=C(O)Cc1cc(I)c(Oc2cc(I)c(O)c(I)c2)c(I)c1,,11 µM (active)
NC(=O)N1C(=O)C(C(=O)c2cc(Cl)cs2)c2cc(F)c(Cl)cc21 (centres undefined),,12.2 µM (active)
Cc1oc(-c2ccccc2)nc1CCOc1ccc(C[C@H](Nc2ccccc2C(=O)c2ccccc2)C(=O)O)cc1,,14.9 µM (active)
CC(C)(C)CC(C)(C)c1ccc(O)c(-n2nc3ccccc3n2)c1,,10.6 µM (active)
CCCCC(CC)COC(=O)CCCCC(=O)OCC(CC)CCCC (centres undefined),inactive,
ClC1=C(Cl)C(Cl)(Cl)C(Cl)=C1Cl,,16.3 µM (active)

# Molecular target: human Elastase, ELANE (gene 1991) (UniProt P08246)
# Assay: NVS_ENZ_hElastase: NovaScreen (NVS) Enzymatic Assay for human Elastase (AID 2283153)
# In short: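 Concentration-response to 50 uM max, run singly for chemicals passing a threshold (e.g., 30% inhibition) in a duplicate 25 uM single-point screen. Neutrophil-derived human elastase, absorbance read-out of enzyme activity at 1.5 h; DMSO baseline.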
# Sequence of human Elastase, ELANE (gene 1991) (P08246 whole entry, looked up): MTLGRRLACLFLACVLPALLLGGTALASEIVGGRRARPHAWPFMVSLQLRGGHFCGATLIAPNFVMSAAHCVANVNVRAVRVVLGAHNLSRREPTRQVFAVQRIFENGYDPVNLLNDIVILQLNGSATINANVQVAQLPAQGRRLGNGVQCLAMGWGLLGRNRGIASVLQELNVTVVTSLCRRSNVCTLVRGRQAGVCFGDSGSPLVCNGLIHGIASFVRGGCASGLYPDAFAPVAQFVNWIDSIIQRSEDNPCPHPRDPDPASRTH
SMILES,outcome,AC50
CCCCCCCCCCCCCCCS(=O)(=O)Oc1ccccc1,inactive,
CC#C[C@]1(O)CC[C@H]2[C@@H]3CCC4=CC(=O)CCC4=C3[C@@H](c3ccc(N(C)C)cc3)C[C@@]21C,,2.18 µM (active)
CCCCCCCCCCCCc1ccccc1S(=O)(=O)O,,38 µM (active)
O=C(O)Cc1cc(I)c(Oc2cc(I)c(O)c(I)c2)c(I)c1,,18.5 µM (active)
CC(=O)NC1(c2cccc(F)c2)CCN(CC[C@@]2(c3ccc(Cl)c(Cl)c3)CN(c3ccccc3)C(=O)CO2)CC1,,8.58 µM (active)
NC(=O)N1C(=O)C(C(=O)c2cc(Cl)cs2)c2cc(F)c(Cl)cc21 (centres undefined),,16.9 µM (active)
Cc1oc(-c2ccccc2)nc1CCOc1ccc(C[C@H](Nc2ccccc2C(=O)c2ccccc2)C(=O)O)cc1,,10.6 µM (active)
Nc1cccc2c(N)cccc12,inactive,
c1ccc2cc3c(ccc4ccccc43)cc2c1,,46.9 µM (active)

# Molecular target: human Esterase Plasma (ES), BCHE (gene 590) (UniProt P06276)
# Assay: NVS_ENZ_hES: NovaScreen (NVS) Enzymatic Assay for human Esterase Plasma (ES) (AID 2283157)
# In short: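 Human plasma-derived enzyme, cell-free, colorimetric readout at 0.25 h. Primary screen 25 uM in duplicate; hits (e.g. ≥30% inhibition) rerun singleton up to 50 uM. DMSO = negative control/baseline.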
# Sequence of human Esterase Plasma (ES), BCHE (gene 590) (P06276 whole entry, looked up): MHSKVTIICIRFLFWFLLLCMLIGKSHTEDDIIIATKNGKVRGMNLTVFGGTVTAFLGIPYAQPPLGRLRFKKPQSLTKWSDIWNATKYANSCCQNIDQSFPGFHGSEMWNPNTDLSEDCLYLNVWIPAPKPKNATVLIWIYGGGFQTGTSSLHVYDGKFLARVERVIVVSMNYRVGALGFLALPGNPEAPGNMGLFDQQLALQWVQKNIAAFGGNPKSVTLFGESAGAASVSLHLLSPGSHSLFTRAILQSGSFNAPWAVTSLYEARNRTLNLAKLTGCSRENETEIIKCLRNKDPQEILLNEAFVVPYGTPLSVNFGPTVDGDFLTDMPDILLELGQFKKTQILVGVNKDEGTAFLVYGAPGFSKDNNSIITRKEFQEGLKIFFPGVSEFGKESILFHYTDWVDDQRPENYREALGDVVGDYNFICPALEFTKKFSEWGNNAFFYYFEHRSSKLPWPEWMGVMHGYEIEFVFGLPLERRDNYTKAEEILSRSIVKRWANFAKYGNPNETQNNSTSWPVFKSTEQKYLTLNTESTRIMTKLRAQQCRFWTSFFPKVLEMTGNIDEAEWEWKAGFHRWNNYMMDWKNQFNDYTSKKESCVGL
SMILES,outcome,AC50
NC(=O)N(O)[C@@H]1C=C[C@H](Oc2cccc(Oc3ccc(F)cc3)c2)C1,inactive,
Oc1cc2ccccc2c2ccccc12,,14.1 µM (active)
CC#C[C@]1(O)CC[C@H]2[C@@H]3CCC4=CC(=O)CCC4=C3[C@@H](c3ccc(N(C)C)cc3)C[C@@]21C,,4.97 µM (active)
CCCOc1sc(C(=O)N2CCC(c3cc(CN)ccc3F)CC2)c(C)c1Br,,8.81 µM (active)
CCCCC(CC)COC(=O)CCCCC(=O)OCc1ccccc1 (centres undefined),inactive,
CC(=O)NC1(c2cccc(F)c2)CCN(CC[C@@]2(c3ccc(Cl)c(Cl)c3)CN(c3ccccc3)C(=O)CO2)CC1,,3.79 µM (active)
CCN(CC)CCNc1ccc(CNC=O)c2sc3ccc(OC)cc3c(=O)c12,,0.751 µM (active)
Cc1cc(CCN2CCN(c3nsc4ccccc34)CC2)cc2c1NC(=O)CC2(C)C,,22.2 µM (active)
OC1CCC(C2CCCCC2)CC1 (centres undefined),inactive,

# — PubChem BioAssay (EPA / NIEHS)
